In the supplement of paper PMC10723795:
± gives the standard deviation of the averaged measurements.

The compounds below were run on CHON-002 (assay: nucleolar normality score relative to DMSO (fraction of DMSO control); RPE1 is a non-cancer human cell line; higher = more normal nucleoli (less nucleolar stress)).
Procedure: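 Selected screen hits were validated in hTERT lines (BJ5TA, CHON-002, RPE1) and cancer lines (DLD1, HCT116). Cells were immunostained for nucleolin and UBF and the nucleolar normality score was measured per field of view, with 4 fields per drug. Scores are normalized to each cell line's own DMSO control. Dose and time are not stated for this panel.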

Row | Compound | nucleolar normality score
1 | CC[C@@]1(O)C(=O)OCc2c1cc1n(c2=O)Cc2cc3ccccc3nc2-1 [Camptothecin] | 0.38 ± 0.047
